# Screening data deposited in PubChem BioAssay by National Center for Advancing Translational Sciences (NCATS).
# Gal4-VP16 FLuc: inhibits Gal4-VP16 luciferase reporter, ROR gamma counter-screen. Drosophila S2 Gal4-VP16 UAS-luciferase, luminescence, 20 h. Potency, µM (titrated, usually from 53.6 µM), for the others: at the highest dose activity, negative = inhibition, actives largely listed as inhibitors. hit rate 3.5% among 310,000. AID 2546;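 further: Gal4-VP16 expression switched on by copper sulfate through the metallothionein promoter; on the % scale 0 is the no-effect control and ±100 the full control effect; nearly all actives have a fitted effect of over 50% in size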
# KB-3-1 cytotox: KB-3-1 parental cell cytotoxicity | KB-3-1 viability, CellTiter-Glo ATP luminescence, 72 h | Potency, µM (titrated, usually from 46.1 µM), most hits filed as cytotoxic | hit rate 1.4% among 400,000 | AID 1347075; further: on the % scale 0 is the no-effect control and ±100 the full control effect; nearly all actives have a fitted effect of over 60% in size
#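 72 h, 37 °C compound treatment of KB-3-1 parental cells; CellTiter-Glo added, 10 min, luminescence read. Data corrected against DMSO-only plates and normalized before curve fitting.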
# SW480 rerep: DNA re-replication induction in SW480 cells; SW480 DNA re-replication, Hoechst DNA content imaging, 48 h; Potency, µM (top dose mostly 46.1 µM), without a hit: top-dose re-replication activation, usual class: activators; hit rate 1.8% among 340,000; AID 624297; further: % of control where 0% means no effect; nearly all actives have a fitted effect of over 55% in size
#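 Compounds, transferred as 23 nL by pin tool, were incubated with cells for 48 hr; DNA content per nucleus was then quantified by Hoechst staining and fluorescence plate imaging.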
# RORg inh: inhibitors of mouse ROR gamma transcriptional activity | P51450 | Drosophila S2 Gal4-RORgamma UAS-luciferase reporter, 20 h | Potency, µM (highest dose often 53.6 µM), inactives show at the highest dose activity change, negative = inhibition, actives largely listed as inhibitors | hit rate 5.4% among 310,000; further: on the % scale 0 is the no-effect control and ±100 the full control effect; nearly all actives have a fitted effect of over 60% in size
# Target sequence (P51450 whole entry, looked up, the tested form may be a part): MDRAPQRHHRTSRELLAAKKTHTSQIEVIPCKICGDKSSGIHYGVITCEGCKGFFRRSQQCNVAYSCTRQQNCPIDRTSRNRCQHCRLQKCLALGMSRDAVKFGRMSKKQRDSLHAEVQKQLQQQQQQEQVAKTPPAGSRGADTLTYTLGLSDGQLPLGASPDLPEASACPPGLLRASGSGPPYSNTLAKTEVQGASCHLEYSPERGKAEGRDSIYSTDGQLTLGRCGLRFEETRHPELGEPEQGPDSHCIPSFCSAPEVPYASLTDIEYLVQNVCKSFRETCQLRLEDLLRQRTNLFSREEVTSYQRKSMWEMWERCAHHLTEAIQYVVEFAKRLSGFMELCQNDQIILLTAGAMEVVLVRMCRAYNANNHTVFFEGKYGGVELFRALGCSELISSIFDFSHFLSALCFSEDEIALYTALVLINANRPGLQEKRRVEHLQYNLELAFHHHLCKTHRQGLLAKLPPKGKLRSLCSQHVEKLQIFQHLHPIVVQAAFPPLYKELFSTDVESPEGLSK
#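 Drosophila Schneider cells stably carrying a metallothionein-driven Gal4 DBD–ROR gamma fusion and a UAS-Photinus luciferase reporter were exposed to compound for 1 hr, then induced with copper sulfate (700 uM final) for 20 hr at ambient temperature before luminescence reading.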
# KB-V1 cytotox: kills drug-selected multidrug resistant KB-V1 cells; hit rate 3.4% among 400,000; Potency, µM (doses to about 46.1 µM), actives largely listed as cytotoxic; KB-V1 MDR cells viability, CellTiter-Glo, 72 h; further: on the % scale 0 is the no-effect control and ±100 the full control effect; nearly all actives have a fitted effect of over 60% in size
#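 Compound-treated KB-V1 multidrug-resistant cells, 72 h, 37 degrees C; viability by CellTiter-Glo. Fitted qHTS curves give the values.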
# MCF10A rereplic: induces DNA re-replication in MCF 10a normal breast cells; Potency, µM (highest dose often 46.1 µM), inactives show top-dose activity, positive = re-replication, actives largely listed as activators; hit rate 2.9% among 350,000; MCF 10A DNA re-replication, Hoechst nuclear intensity, 48 h; further: % of control where 0% means no effect; nearly all actives have a fitted effect of over 50% in size
# Numbers without * were called inactive; i = inactive; ? = inconclusive; · = not tested or not shown; ! = not confirmed by another sample; [ ] = dose if it differs, or a comment. This is a sample that favours compounds with a hit; in the whole collection about 10% have one here. The call rests on the fitted dose curve; in most records, active means well fitted curve in the direction sought with a large enough effect; inconclusive means small, poorly fitted or top-dose-only effect, or another doubt; inactive means no such curve, though single readings can be large; an effect the other way counts as inactive or inconclusive. Potency means the concentration at half of the fitted maximal effect.
SMILES,Gal4-VP16 FLuc,KB-3-1 cytotox,SW480 rerep,RORg inh,KB-V1 cytotox,MCF10A rereplic
Cc1onc(-c2ccccc2)c1C(=O)Nc1ncc([N+](=O)[O-])s1,?,?,14%,?,23µM*,?
CCOC(=O)c1ccc(NC(=O)c2cc3ccccc3o2)cc1,-6%,i,-3%,0%,i,-1%
CCc1ccc(Oc2coc3cc(OCC(=O)Nc4cc(C)ccc4C)ccc3c2=O)cc1,7.9µM*,?,?,25µM*,?,?
CCCCCCCN[C@H]1CCC[C@@H]1CCCCCCC(=O)O,-2%,·,·,1%,·,·
Cc1cc(C)cc(OCC(O)CN2CCC(CN3C(=O)c4cccc5cccc(c45)C3=O)CC2)c1 (centres undefined),-5%,?,17%,2%,5.8µM*,?
Cc1ccc(NC(=O)CN2C(=O)NC3(CCC(C)CC3)C2=O)c(Cl)c1 (centres undefined),3%,i,-3%,-11%,18µM*,19%
c1ncc(CCCC2CCNCC2)[nH]1,13%,·,·,1%,·,·
Cc1ccc(/C=N/n2c(-c3cccs3)n[nH]c2=S)cc1,?,i,21%,2µM*,i,?
CC(=O)N1CCC(N(C(=O)Nc2ccc(C)c(F)c2)C(C)C)CC1,·,i,·,·,i,·
Oc1cc(CNCc2ccccc2)c(O)cc1CNCc1ccccc1,·,i,13µM*,·,i,?
CCc1ccc(C(c2ccccc2)c2c[nH]c3ccc(C)cc23)s1 (centres undefined),·,i,·,·,i,·
OC(CNCC(c1ccc(Cl)cc1Cl)c1c[nH]c2ccccc12)c1ccccc1 (centres undefined),-26%,i,9%,?,23µM*,?
CCOC(=O)N1CCN(/[N+]([O-])=N/Oc2ccc([N+](=O)[O-])cc2[N+](=O)[O-])CC1,7.1µM*!,·,·,8.9µM*,·,·
Cc1ccccc1N1C(=O)CC(N(O)c2ccccc2)C1=O (centres undefined),4%,i,-5%,0%,i,4%
Fc1ccc2nc(Nc3nc4cc5c(cc4s3)OCO5)sc2c1,?,i,0%,8.9µM*,i,?
Cc1ccc(C(=O)O)cc1-c1ccc(/C=C2\SC(=O)N(CC(=O)Nc3ccccc3)C2=O)o1,0%[10 µM],i,-26%,12%,i,23µM*
Cc1nc(SCC(=O)N2CCCc3ccccc32)c2oc3ccccc3c2n1,-2%,i,16µM*,19%,21µM*,?
c1ccc(Oc2ncnc3ccccc23)cc1,·,i,13%,·,i,7%
Cc1cc(F)cc(-c2cc(C(=O)NCc3ccco3)[nH]n2)c1,·,i,·,·,i,·
N/C(=N/OC(=O)c1ccccc1Cl)c1nonc1N,-10%,?,3%,20%,i,-34%
COc1ccc(C(=O)Nc2ccc3c(c2)OCCO3)cc1,?,i,7.3µM*,?,?,?
Nc1ncn(-c2ncc(C(F)(F)F)cc2Cl)n1,-7%,i,-3%,0%,i,-3%
c1ccc(-c2nnc(-c3ccccn3)nn2)nc1,·,i,?,·,i,12%
Cc1cccc(OC(=O)CSc2nnc(-c3ccc4c(c3)OCO4)o2)c1C,·,i,·,·,i,·
CC(C)NC(=S)N/N=C/c1ccc(N2CCOCC2)cc1,4.5µM*,i,0%,2.8µM*,i,1%
SMILES,Gal4-VP16 FLuc,KB-3-1 cytotox,SW480 rerep,RORg inh,KB-V1 cytotox,MCF10A rereplic
Cc1cc(C)c2c(=O)n3c(nc2c1)C(CC(C)C)NC(=O)c1cccnc1-3 (centres undefined),·,i,·,·,i,·
COc1cccc(-c2nc(NC3CCNCC3)c3ccccc3n2)c1,-12%,·,·,0%,·,·
CCOC(=O)C[C@H]1c2cc(C(F)(F)F)ccc2S(=O)(=O)N1Cc1ccccc1,·,i,-4%,·,10µM*!,19%
CC1CCN(c2nc(CN3CCCCC3)nc3scc(-c4ccccc4)c23)CC1,22µM*,?,-7%,10µM*,?,2%
COc1ccc2[nH]c(C(O)C(O)c3nc4c(OC)c(OC)ccc4[nH]3)nc2c1OC (centres undefined),·,i,·,·,i,·
O=C(N/N=C/c1cn(-c2ccccc2)nc1-c1ccccc1)c1ccco1,10µM*,i,17%,6.3µM*,?,26%
O=C(CCNS(=O)(=O)c1ccc2c(c1)CCCC(=O)N2)Nc1cccc(Cl)c1,·,i,·,·,i,·
Cc1noc(/C=C/c2ccco2)c1S(=O)(=O)N1CCC(C(=O)N2CCc3ccccc3C2)CC1,-5%,?,?,-6%,i,18µM*
Cc1ccc(S(=O)(=O)N(Cc2ccccc2)c2ccccc2C(=O)NCc2cccnc2)cc1,-16%,?,?,4%,23µM*,-4%
COC(=O)c1nc2nc(-c3cccs3)cc(C(F)(F)F)n2n1,8%,i,0.52µM*,26%,i,-10%
CCOC(=O)[C@]12CCCC=C1N(Cc1ccc(Cl)cc1Cl)C(=O)[C@H](CC(=O)N1CCN(C(=O)c3ccco3)CC1)C2,·,i,·,·,?,·
CC(SC1=NS(=O)(=O)c2ccccc21)C(=O)O (centres undefined),·,i,·,·,i,·
CCCC[n+]1c(/C=C/c2ccc(N(C)C)cc2)sc2ccccc21,·,1.8µM*,·,·,i,·
COc1ccc(OC)c(CN2C(=O)CN(S(C)(=O)=O)CC2(C)C(=O)Nc2c(C)cccc2C)c1 (centres undefined),·,i,·,·,i,·
CC1(C)Cc2c(C#N)c(N3CCN(C(=O)c4ccccc4Cl)CC3)nc(-c3ccco3)c2CS1,-7%,i,9.2µM*,?,i,5.8µM*
Cc1ccc(C2=NN(C(=O)CSc3nccn3C)C(c3ccco3)C2)cc1 (centres undefined),-11%,?,12µM*,-28%,9.2µM*,?
COC(=O)C(Sc1ccc(Cl)cc1)C1SC(=S)N(Cc2ccccc2)C1=O (centres undefined),·,i,·,·,i,·
COc1cc2[nH]c(=S)n(N(C(C)=O)C(C)=O)c(=O)c2cc1OC,2%,i,-12%,15%,i,?
O=C(COc1ccc(/C=N/NC(=O)c2cc3ccccc3o2)cc1Cl)Nc1ccccc1,0.89µM*,7.3µM*,8%,1.3µM*,9.2µM*,?
N#CC(C#N)=C(Nc1ccc(F)cc1)SCc1cccc(Br)c1,7.9µM*,10µM*,?,?,9.2µM*,3.3µM*
CCOCc1cc(C2NC(=O)NC(C)=C2C(=O)OCC)ccc1OC (centres undefined),-16%,i,-2%,30%,i,-14%
Cc1ccc2nc(N(CCCN(C)C)C(=O)c3ccc(S(=O)(=O)N4CCOCC4)cc3)sc2c1,-10%,i,-1%,2%,i,-32%
